According to PubChem BioAssay (Tox21):
Results filed as inconclusive are left out. A number with no mark means an inactive call. Active and inactive are the calls of the source. The call rests on the fitted dose curve; in most records, active means well fitted cell-killing curve with a large enough effect in the repeat runs; inconclusive means weak or mixed curves; inactive means flat fitted curve, though single readings scatter.

Experiment: qHTS RealTime-Glo MT Cell Viability Assay in HepG2 cells - 8 hour (AID 1224873); further: nearly all actives have a fitted effect of over 55% in size
Conditions: RealTime-Glo luminescence; series mostly up to 76.8 µM; viability change, negative = cytotoxic: at the top concentration
Source text: National Center for Advancing Translational Sciences [NCATS]
NIH Chemical Genomics Center [NCGC]
U.S. Environmental Protection Agency [EPA]
National Institutes of Environmental Health Sciences [NIEHS]
National Toxicology Program [NTP]
U.S. Food and Drug Administration [FDA]
Measure of cell viability is critical in the cell-base assay. Analysis of cell viability is necessary for the characterization of cell responses to cytotoxic drugs and environmental stress. A RealTime-Glo MT Cell Viability Assay to monitor cell viability in real time of continues cell culture during 40 hours of compound treatment was used to screen Tox21 10K library compounds in HepG2 cells. The RealTime-Glo MT Cell Viability Assay is a nonlytic, homogeneous, bioluminescent method to measure cell viability in real time using a simple, plate-based method. The assay involves adding NanoLuc luciferase and a cell-permeant prosubstrate to cells in culture. Viable cells reduce the proprietary prosubstrate to generate a substrate for NanoLuc luciferase. This substrate diffuses from cells into the surrounding culture medium, where it is rapidly used by the NanoLuc Enzyme to produce a luminescent signal. The signal correlates with the number of viable cells, making the assay well suited for cytotoxicity studies.
Tox21 Assay Protocol Summary:
The mixture of HepG2 cell suspension and reagents were dispensed at 600cells/6 ul/well in 1536-well tissue culture treated black solid bottom plates using a Multidrop dispenser. After the assay plates were incubated at a 37 C/5% CO2 incubator for 5 hours, 23 nL of compounds dissolved in DMSO, positive and negative controls was transferred to the assay plate by a pintool work station. The plates were incubated at 37 C for 40 hours. The luminescence intensity were measured at 0h, 8h, 16h, 24h, 32h and 40h time points using ViewLux plate reader during compound treatment.
On the % scale 0 is the no-effect control and ±100 the full control effect; potency means the concentration at half of the fitted maximal effect.

Row | SMILES | viability change, negative = cytotoxic | Potency
1 | CNC(=S)NN | -0.689% | –
2 | Cn1cccc1 | 5.38% | –
3 | COc1nccnc1CC(C)C | 0.0022% | –
4 | O=C1OC(=O)c2cccc3cccc1c23 | -7.98% | –
5 | CN1CN(C)CN(C)C1 | -5.23% | –
6 | COc1cc(C(=O)NS(=O)(=O)c2ccccc2C)ccc1Cc1cn(C)c2ccc(NC(=O)OC3CCCC3)cc12 | 1% [at 35.3 µM] | –
7 | O=C1c2c(O)ccc([N+](=O)[O-])c2C(=O)c2c([N+](=O)[O-])ccc(O)c21 | – | 13.7 µM (active)
8 | CCCC(C)CCC(C)=O (stereo not given) | 4.39% | –
9 | CC1(C)C(=O)N(Br)C(=O)N1Br | -3.92% | –
10 | CCC(C)c1cc([N+](=O)[O-])cc([N+](=O)[O-])c1OC(=O)OC(C)C (stereo not given) | – | 43.6 µM (active)
11 | Cc1cc(C)c(C=O)c(C)c1 | -13.8% | –
12 | Nc1cc(Cl)c([N+](=O)[O-])cc1O | -12.3% | –
13 | SCCCCCCCCS | 1.29% | –
14 | Cc1occc1SSc1ccoc1C | -16.8% | –
15 | O=C(O)CCCCCCC(=O)O | -0.136% | –
16 | Cc1ccc2ccc3cccc4ccc1c2c34 | -0.583% | –
17 | C=C(C)CCCC | 0.0347% | –
18 | CCc1cccc(C)c1 | -12.8% | –
19 | Clc1cccnc1 | 0.754% | –
20 | CSc1c(Cl)c(Cl)c(Cl)c(Cl)c1Cl | -15.7% | –

Row | SMILES | viability change, negative = cytotoxic | Potency
21 | Cc1oc(-c2ccccc2)nc1CCOc1ccc(C[C@H](Nc2ccccc2C(=O)c2ccccc2)C(=O)O)cc1 | -10.5% | –
22 | CC(C)(c1cc(Br)c(O)c(Br)c1)c1cc(Br)c(O)c(Br)c1 | – | inactive
23 | C=C[C@](C)(O)CC[C@@H]1[C@@]2(C)CCCC(C)(C)[C@@H]2CC[C@@]1(C)O | – | 49 µM (active)
24 | Clc1ccc(C(Cn2ccnc2)OCc2c(Cl)cccc2Cl)c(Cl)c1 (stereo not given) | -24.7% [at 35.3 µM] | –
25 | CC(C)c1cccc(C(C)C)c1N1C(=O)c2ccc(O)cc2C1=O | – | 43.6 µM (active)
26 | C=C/C=C/C=C/CCCCC | -19.2% [at 15.8 µM] | –
27 | CCCCCCCOC(=O)c1ccccc1C(=O)OCCCCCCC | 3.39% | –
28 | CCCCCCCC/C=C\CCCCCCCC(=O)N(C)CC(=O)O | -13.6% | –
29 | C/C=C/C=N/NC(=O)c1ccncc1 | 3.76% [at 35.3 µM] | –
30 | O=C(c1ccccc1)c1cc(Cl)ccc1O | 0.448% | –
31 | C[Si](C)(C)Cl | -0.493% | –
32 | O=c1cccc[nH]1 | -0.691% | –
33 | N[C@@H](CSSC[C@H](N)C(=O)O)C(=O)O | 3.56% [at 0.29 µM] | –
34 | O=S(=O)(O)CCCN1CCOCC1 | 1.8% | –
35 | CS(C)(=O)=O | -10.2% | –
36 | CCCCCCCCCCCCCCCCCO | 4.95% [at 15.8 µM] | –
37 | CCCCCCCCCCCCCCNCCO | – | 19 µM (active)
38 | CC(C)=CCCC(C)CCOC(=O)C(C)C (stereo not given) | 0.375% | –
39 | CCOC(=O)[C@@](C)(N)Cc1ccc(O)c(O)c1 | -4.42% [at 35.3 µM] | –
40 | CCc1cccc(CC)c1NC(=O)C(=O)O | 1.67% | –
